This is a sample that favours compounds with a hit; in the whole collection about 2.4% have one here.
IL1B cytotox = cytotoxicity in IL-1B stimulated HUVEC, primary screen, cytotoxicity control for IL-1B NFkB translocation project, imaging, Hoechst nuclear count, IL-1B stimulus | HUVEC cell count loss | 94,000 tested, 0.41% active | cell count reduction, % at 2 µM | AID 845, 2007;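 active = cell count reduction more than 3 SD above the screen-wide mean, cut at about 70% in these data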;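 note: normalized per plate to untreated control cells as the no-loss baseline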
NFkB transloc pot = enhancers of NFkB p65 translocation in HUVEC – imaging, IL-1B stimulus, high-content imaging, primary screen; HUVEC IL-1B NFkB p65 nuclear translocation imaging; activation, % at 2 µM; 94,000 tested, 0.3% active; AID 819, 2007;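 active = activation above 40%, about the mean plus 3 SD, also judged a hit on visual image review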;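 note: percent activation is computed from the nuclear over cytoplasmic p65 intensity ratio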
NFkB transloc inh = inhibitors of IL-1B driven NFkB p65 nuclear import, primary screen, imaging, HUVEC, IL-1B stimulus, high-content imaging | HUVEC IL-1B NFkB p65 nuclear translocation imaging | inhibition, % at 2 µM | 94,000 tested, 0.43% active | AID 796, 2007;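 active = inhibition above about 30% together with a positive call from visual inspection of the well image, limit read from the data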;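 note: nuclear over cytoplasmic p65 intensity ratio measured by imaging; 0% = IL-1B stimulated DMSO wells and 100% = unstimulated DMSO wells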
JNK3 blocker = JNK3 kinase activity inhibitors, primary screen, biochemical, human, purified enzyme | Mitogen-activated protein kinase 10 (Homo sapiens), P53779 | HTS | inhibition, % at 8 µM | 60,000 tested, 0.61% active | AID 746, 2007; in the data active = inhibition above about 17%;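 note: 0% = DMSO and 100% = reference inhibitor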
Target sequence (P53779 whole entry, looked up): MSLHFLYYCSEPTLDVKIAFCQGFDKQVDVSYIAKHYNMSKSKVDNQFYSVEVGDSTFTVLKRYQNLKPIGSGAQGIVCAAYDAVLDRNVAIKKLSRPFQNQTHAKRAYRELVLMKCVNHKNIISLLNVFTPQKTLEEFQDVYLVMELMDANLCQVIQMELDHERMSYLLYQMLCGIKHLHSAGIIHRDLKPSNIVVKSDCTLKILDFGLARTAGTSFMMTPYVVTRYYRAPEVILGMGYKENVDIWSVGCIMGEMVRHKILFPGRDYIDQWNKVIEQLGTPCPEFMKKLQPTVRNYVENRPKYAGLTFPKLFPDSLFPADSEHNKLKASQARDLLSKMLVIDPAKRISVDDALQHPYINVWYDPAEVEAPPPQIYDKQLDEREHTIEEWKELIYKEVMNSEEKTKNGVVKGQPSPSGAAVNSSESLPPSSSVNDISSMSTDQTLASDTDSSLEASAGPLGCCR
PTK2B oligo ant = antagonists of Pyk2 self-association, primary screen, Q293 cells, FERM NanoBiT luminescence, HTS; 99,000 tested, 0.83% active; AID 1347419, 2020; z-score (the deposit names both 25 µM and 10 µM); hits give low values;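 active = Z-score of -3 or lower, scaled per plate to the spread of control and sample wells; inactive = z-score above -3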;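 note: negative z-score means lost luminescence so less FERM oligomerization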
FAK blocker = FAK kinase inhibitors, primary screen, biochemical; inhibition, %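 (tested at 7 µM)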; AID 727, 2007; Focal adhesion kinase 1 (Homo sapiens), Q05397; biochemical FAK kinase activity assay; 97,000 tested, 0.84% active;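 note: 0% = DMSO and 100% = reference compound high control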
FAK inh confirm = FAK kinase inhibitors, retest, confirmation, biochemical. FAK kinase biochemical inhibition assay. shares compounds with FAK blocker. AID 794, 2007. inhibition, % at 7 µM. 750 tested, 28% active
The depositor's hits bear a star; x = no result given. Cut-off read from the data, not from the text of the source, unless noted: active = inhibition above about 19%; inactive = the rest.

SMILES	IL1B cytotox	NFkB transloc pot	NFkB transloc inh	JNK3 blocker	PTK2B oligo ant	FAK blocker	others
COc1ccc(/C=C2/C(=O)NC(=O)N(C3CCCCC3)C2=O)cc1CSc1ccccn1	-2	5	-5	x	x	-8
CCN1/C(=C\C=C\C2=[N+](CC)c3ccccc3C2(C)C)C(C)(C)c2ccccc21	-18	19	-19	x	-3.4*	-1
COP(=O)(OC)C1(Nc2ccc(C)cc2)CCCCC1	x	x	x	x	0.05	2
COC(=O)C(O)(c1ccc(N(C)C(=O)OC(C)C)cc1)C(F)(F)F (stereo unspecified)	-6	6	-6	x	2	-1
CCCNC(=O)c1c(N)n(CC2CCCO2)c2nc3ccccc3nc12 (stereo unspecified)	-14	6	-6	0	0.12	15
COc1ccc(CCNCc2ccc(F)cc2)cc1OC	19	-12	12	x	0.56	2
CCC12C=CCN3CCC4(c5cc(Br)c(OC)cc5N(C)C4C(O)(C(=O)OC)C1OC(C)=O)C32 (stereo unspecified)	-20	40*	-40	x	0.1	4
CN1C(=O)c2ccccc2Sc2ccc(C(=O)N3CCC4(CC3)OCCO4)cc21	-3	157*	-157	x	1.1	-2
COc1ccc(OCC(=O)Nc2ccc(Cl)cc2C(=O)c2ccccc2)cc1	-66	-5	5	x	-1.3	25*	FAK inh confirm=-1
O=c1c2ccccc2nc(-c2ccc(-c3ccccc3)cc2)n1-c1ccncc1	19	-4	4	x	-1.9	1
CCCNS(=O)(=O)c1ccc(OCC(=O)N2CCN(C)CC2)cc1	88*	25	-25	x	0.27	-2
O=C1C2CCCN2C(c2cccnc2)N1c1ccc(Cl)c(Cl)c1 (stereo unspecified)	-26	17	-17	0	-3.1*	0
CCC(=NCCc1c[nH]c2ccccc12)c1c(O)n(C)c(=O)n(C)c1=O	-3	-16	16	x	0.25	1
Brc1ccc2c(c1)C(OC1CN3CCC1CC3)c1ccccc1CS2 (stereo unspecified)	x	x	x	x	-0.66	x
CC(C)OCCCNC(=O)c1c(N)n(CC2CCCO2)c2nc3ccccc3nc12 (stereo unspecified)	90*	-97	97*	-5	0.15	4
CCCCn1c(O)c(C(C)=NC(C)c2ccccc2)c(=O)[nH]c1=O (stereo unspecified)	-55	-3	3	-5	-3.6*	2
C[C@H]1CCCC(=O)CCC/C=C/c2cc(O)cc(O)c2C(=O)O1	29	-10	10	x	x	35*	FAK inh confirm=31*
Cc1cc(C)cc(N2C(=O)NC(=O)/C(=C\c3cccn3-c3ccc(Cl)cc3)C2=O)c1	17	-1	1	x	-3.2*	-4
CCCNS(=O)(=O)c1ccc(OCC(=O)N2CCN(Cc3ccc4c(c3)OCO4)CC2)cc1	-9	-4	4	7	1.6	-3
O=C(CNS(=O)(=O)c1ccc(Br)s1)N1CCC2(CC1)OCCO2	14	43*	-43	3	0.67	-2
O=C(c1cccn2c(=O)c3ccc(Cl)cc3nc12)N1CCC2(CC1)OCCO2	-7	2	-2	x	-0.36	3
O=C(c1ccc(CNS(=O)(=O)c2ccc(Br)cc2)cc1)N1CCC2(CC1)OCCO2	x	x	x	x	0.81	x
COc1ccc(CCNCc2ccccn2)cc1OC	-8	-36	36*	0	1.4	0
CCCCn1c(NS(=O)(=O)c2ccc(C)cc2)c(C(=O)OCC)c2nc3ccccc3nc21	x	x	x	x	-1.2	x
O=c1c2ccccc2nc(-c2ccco2)n1-c1ccccn1	3	4	-4	2	0.18	0
SMILES	IL1B cytotox	NFkB transloc pot	NFkB transloc inh	JNK3 blocker	PTK2B oligo ant	FAK blocker	others
O=c1[nH]c(=S)n(Cc2ccc(F)cc2)c(O)c1C=NCc1cccnc1	6	9	-9	x	0.37	0
O=c1[nH]c(=O)n(CCC2=CCCCC2)c(O)c1C=NCc1cccnc1	26	-8	8	3	-3.2*	-2
COc1ccc(CCn2c(O)c(C=NCCCN(C)C)c(=O)[nH]c2=O)cc1OC	-3	16	-16	-1	0.21	-4
CCCCn1c(NC(=O)c2ccco2)c(C(=O)OCC)c2nc3ccccc3nc21	5	4	-4	6	-1.8	27*	FAK inh confirm=0
CCCCCc1nc2ccccc2c(=O)n1-c1ccc(Cl)cc1[N+](=O)[O-]	-12	11	-11	x	-0.82	-1
C=CCn1c(O)c(N=Nc2c(C)n(C)n(-c3ccccc3)c2=O)c(=O)[nH]c1=S	x	x	x	x	-0.23	x
CCCCn1c(O)c(C(CC)=NC(C)c2ccccc2)c(=O)[nH]c1=O (stereo unspecified)	-16	-19	19	x	-3.8*	-2
CC(C)CCn1c(=O)c(C(=O)Nc2ccccc2S(N)(=O)=O)c(O)c2ccccc21	-9	-39	39*	x	-1.1	-1
COc1ccc2c(c1)c(C(=O)CN1CCC3(CC1)OCCO3)c(C)n2Cc1ccccc1	-1	13	-13	x	-0.18	-1
O=c1c2ccccc2nc(-c2cccs2)n1-c1ccccc1	-3	-5	4	x	-0.39	1
CCN1CCC(O)(c2ccccc2)C(C(=O)c2ccccc2)C1 (stereo unspecified)	42	-5	6	x	1.2	1
COc1ccc(N=C(C)c2c(O)n(C3CCCCC3)c(=O)[nH]c2=O)c(OC)c1	4	0	0	-5	-3.4*	5
CCn1nc(-c2cccs2)nc2c(=O)n(C)c(=O)nc1-2	x	x	x	47*	-3.3*	x
CCN(CC)CCN=Cc1c(O)n(CCC2=CCCCC2)c(=O)[nH]c1=O	89*	-26	26	-1	1.1	1
O=c1c2ccccc2nc(-c2ccco2)n1-c1cccnc1	84*	-4	4	-10	-0.64	1
